# “And” between values parts separate entries of the source, which are not always exact repeats. Identical values can stand only once. Inconclusive results are not listed. Where a call stands in place of a potency, no number is given. The source made the active and inactive calls. The call rests on the fitted dose curve; in most records, active means well fitted curve in the direction sought with a large enough effect; inconclusive means small, poorly fitted or top-dose-only effect, or another doubt; inactive means no such curve, though single readings can be large; an effect the other way counts as inactive or inconclusive. Positions of bridges follow the written chain, without caps; N, C: chain ends. Non-standard residues stand in square brackets, D forms with d. Residues, ends and D or L forms follow the SMILES beside them. ξ: configuration not given here. *: point of attachment. Octanoyl(6-Me) = CCC(C)CCCCC(=O)*; ξThr(3R) = C[C@@H](O)C(N)C(=O)O; dDab = NCC[C@@H](N)C(=O)O; Dab = NCC[C@H](N)C(=O)O
# Legend:
# [1] = target: Glutathione peroxidase 1 (Homo sapiens) (UniProt P07203); assay: Primary qHTS Assay for Inhibitors of Recombinant Selenoprotein Glutathione Peroxidase 1 (GPX1) (AID 1845191); conditions: recombinant GPX1, GR-coupled NADPH fluorescence, 15 min; series mostly up to 48.8 µM; further: nearly all actives have a fitted effect of over 65% in size
# Procedure, shortened: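 10 nM GPX1 + cpd, 30 min RT; start w/ 1 mM GSH, 0.5 mM cumene hydroperoxide, 0.5 mM NADPH, 100 nM GR, 0.01% BSA; buffer 50 mM Tris-HCl pH 7.5, 2 mM EDTA, 150 mM NaCl; Fl 340/450, 0 & 15 min.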
# [2] = Primary qHTS for inhibitors of nuclear receptor binding SET domain protein 2 (NSD2) in an RCH-ACV wild type WT cells (2C) (AID 1645877); conditions: RCH-ACV NSD2 WT (2C) viability, CellTiter-Glo, 72 h; series mostly up to 44.9 µM; further: nearly all actives have a fitted effect of over 70% in size; further: potency means the concentration at half of the fitted maximal effect
# [3] = Primary qHTS for inhibitors of nuclear receptor binding SET domain protein 2 (NSD2) in an isogenic RCH-ACV NSD2 p.E1099K mutant (9B) (AID 1645876); conditions: RCH-ACV (leukaemia line) NSD2 E1099K (9B) viability, CellTiter-Glo, 72 h; series mostly up to 44.9 µM; further: nearly all actives have a fitted effect of over 70% in size; further: potency means the concentration at half of the fitted maximal effect
# [4] = target: Phospholipid hydroperoxide glutathione peroxidase GPX4 (Homo sapiens) (UniProt P36969); assay: Primary qHTS Assay for Inhibitors of Recombinant Selenoprotein Glutathione Peroxidase 4 (GPX4) (AID 1845192); conditions: recombinant GPX4, GR-coupled NADPH fluorescence, 15 min; series mostly up to 50 µM; further: nearly all actives have a fitted effect of over 65% in size; further: potency means the concentration at half of the fitted maximal effect
# Procedure, shortened: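 NADPH consumption, followed by fluorescence at 340/450 nm between 0 and 15 min, reports GPX4 activity via coupled glutathione reductase (100 nM). Enzyme 200 nM was pre-exposed to compound 30 min; 0.5 mM cumene hydroperoxide and 1 mM GSH served as substrates.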
# [5] = target: Luciferin 4-monooxygenase (Photinus pyralis) (UniProt P08659); assay: Primary firefly luciferase (FLuc) qHTS assay for identification of artifact compounds. (AID 1845220); conditions: purified firefly luciferase, luminescence, 5 min; series mostly up to 54.1 µM; further: nearly all actives have a fitted effect of over 60% in size
# Procedure, shortened: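 Cell-free, 1536-well qHTS. Buffer pH 7.6 with 0.01% Tween-20 and 0.05% BSA; 10 uM D-luciferin, 10 uM ATP; 10 nM P. pyralis luciferase; luminescence after 5 min.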
# [6] = Primary fluorescence-based thiol-reactive (MSTI) qHTS assay for identification of artifact compounds. (AID 1845221); conditions: MSTI thiol-reactivity probe, 1 h; series mostly up to 53.8 µM;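 further: thiol-reactive compounds lower the probe fluorescence signal; nearly all actives have a fitted effect of over 65% in size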
# Procedure, shortened: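 A multi-concentration qHTS design tested compounds against 4 uM MSTI, pH 7.4 phosphate-buffered saline. Plates were protected from light for 1 h at room temperature before imaging fluorescence.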
# [7] = system: Nanoluciferase (engineered Oplophorus gracilirostris luciferase); assay: Primary Nanoluciferase (NLuc) qHTS assay for identification of artifact compounds. (AID 1845222); conditions: NLuc-conditioned medium, Nano-Glo luminescence, 5 min; series mostly up to 54.1 µM
# Procedure, shortened: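 Compounds are pinned into diluted (1:55) conditioned medium of NLuc-expressing S16 cells and held 15 min at room temperature protected from light. Nano-Glo substrate follows, and luminescence is read 5 min later.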
# [8] = Viability counterscreen for antagonist of constitutive androstane receptor (CAR) against the NCATS DSHEA and TCM libraries (AID 1794837); conditions: CAR reporter cell line viability counterscreen, qHTS; series mostly up to 40 µM;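 further: compound exposure lasted 24 h before viability reading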
# Procedure, shortened: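 Fluorescence from CellTiter-Fluor reports live-cell protease activity in HepG2-CYP2B6-hCAR cells treated for 24 h with substances alongside 48 uM CITCO.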
# [9] = Viability counterscreen for agonist of constitutive androstane receptor (CAR) against the NCATS DSHEA and TCM libraries (AID 1794838); conditions: HepG2 cell viability counterscreen, CAR agonist assay, co-treated with 0.75 µM CAR antagonist; series mostly up to 40 µM;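 further: cells exposed to compound for 24 h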
# Procedure, shortened: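 In agonist mode, PK11195 is added at 0.75 uM final to HepG2-CYP2B6-hCAR cells dosed with test substances. Cultures incubate 24 h at 37C before a protease-based fluorogenic viability readout.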
# [10] = target: Nuclear receptor subfamily 1 group I member 3 (Homo sapiens) (UniProt Q14994); assay: Primary qHTS for agonist of constitutive androstane receptor (CAR) against the NCATS DSHEA and TCM libraries (AID 1794839); conditions: CAR agonist reporter cells, qHTS luminescence, CAR antagonist co-added at 0.75 µM; series mostly up to 40 µM;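 further: HepG2 cells expressing human CAR with a CYP2B6 reporter plus PK11195 antagonist; luciferase reporter luminescence read with ONE-Glo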
# Procedure, shortened: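 Cells stably carrying hCAR and a CYP2B6 reporter (HepG2 background) are seeded and allowed 5 h to adhere. Substances at multiple concentrations are added alongside 0.75 µM PK11195, and luciferase signal is measured after 24 h.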
# [11] = HepG2 viability counterscreen (readout 2: ATP content) against the NCATS DSHEA and TCM libraries (AID 1794840); conditions: ATP content luminescence; series mostly up to 27.3 µM;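 further: HepG2 cells exposed to substances for about 24 h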
# Procedure, shortened: (§1)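 Cytotoxicity was assessed in HepG2 cells plated at 1,000 cells/well and exposed for about 24 hours to a concentration series. Protease activity and ATP content were measured sequentially in each well.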
# [12] = HepG2 viability counterscreen (readout 1: protease activity) against the NCATS DSHEA and TCM libraries (AID 1794841); conditions: qHTS concentration series; series mostly up to 27.3 µM;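 further: cells exposed to compounds for about 24 h before the protease read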
# Procedure, shortened: as §1
# [13] = target: Catechol O-methyltransferase (Homo sapiens) (UniProt P21964); assay: Confirmatory Screen for Target Class Profiling of Small Molecule Inhibitors of Methyltransferases (AID 1745852); conditions: MTase-Glo luminescence, SAH detection, recombinant enzyme; measured here: COMT max response; stronger effect = lower value
# [14] = target: Guanidinoacetate N-methyltransferase (Homo sapiens) (UniProt Q14353); assay: as above; conditions: MTase-Glo luminescence, SAH detection, recombinant enzyme; activity change, negative = inhibition: at 57.3 µM (top of the series); series mostly up to 57.3 µM
# [15] = target: Nicotinamide N-methyltransferase (Homo sapiens) (UniProt P40261); assay: as above; conditions: MTase-Glo luminescence, SAH detection, recombinant enzyme; measured here: NNMT max response; stronger effect = lower value
# [16] = target: Phenylethanolamine N-methyltransferase (Homo sapiens) (UniProt P11086); assay: as above; conditions: MTase-Glo luminescence, SAH detection, recombinant enzyme; measured here: PNMT max response; stronger effect = lower value
# Chain of Phenylethanolamine N-methyltransferase (Homo sapiens) (P11086 whole entry, looked up): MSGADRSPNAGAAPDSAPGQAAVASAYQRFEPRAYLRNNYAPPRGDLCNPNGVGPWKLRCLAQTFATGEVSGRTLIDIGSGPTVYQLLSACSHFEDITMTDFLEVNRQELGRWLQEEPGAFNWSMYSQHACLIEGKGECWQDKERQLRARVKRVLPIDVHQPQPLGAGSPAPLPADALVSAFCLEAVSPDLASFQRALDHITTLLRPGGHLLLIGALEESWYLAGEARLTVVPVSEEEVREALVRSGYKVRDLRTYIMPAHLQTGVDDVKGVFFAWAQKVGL
# Chain of Glutathione peroxidase 1 (Homo sapiens) (P07203 whole entry, looked up): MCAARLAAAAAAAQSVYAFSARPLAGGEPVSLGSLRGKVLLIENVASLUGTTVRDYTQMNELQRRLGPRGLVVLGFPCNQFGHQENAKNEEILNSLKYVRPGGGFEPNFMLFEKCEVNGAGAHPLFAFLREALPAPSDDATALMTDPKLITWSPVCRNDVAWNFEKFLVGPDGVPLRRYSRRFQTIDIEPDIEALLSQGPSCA
# Chain of Phospholipid hydroperoxide glutathione peroxidase GPX4 (Homo sapiens) (P36969 whole entry, looked up): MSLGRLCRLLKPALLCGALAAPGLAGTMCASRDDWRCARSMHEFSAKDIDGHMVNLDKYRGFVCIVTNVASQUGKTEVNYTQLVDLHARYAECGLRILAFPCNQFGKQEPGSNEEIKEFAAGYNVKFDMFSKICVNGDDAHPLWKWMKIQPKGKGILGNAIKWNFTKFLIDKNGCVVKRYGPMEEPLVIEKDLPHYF
# Chain of Nuclear receptor subfamily 1 group I member 3 (Homo sapiens) (Q14994 whole entry, looked up): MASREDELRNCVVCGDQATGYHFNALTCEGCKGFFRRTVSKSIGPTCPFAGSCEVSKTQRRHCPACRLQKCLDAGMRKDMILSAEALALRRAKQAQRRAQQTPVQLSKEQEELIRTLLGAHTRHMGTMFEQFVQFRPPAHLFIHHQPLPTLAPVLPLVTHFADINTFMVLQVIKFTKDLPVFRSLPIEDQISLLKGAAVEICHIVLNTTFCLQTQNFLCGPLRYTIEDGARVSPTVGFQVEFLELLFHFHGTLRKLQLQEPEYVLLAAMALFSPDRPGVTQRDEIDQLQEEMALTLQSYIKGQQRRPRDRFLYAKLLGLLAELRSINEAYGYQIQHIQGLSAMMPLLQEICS
# Chain of Catechol O-methyltransferase (Homo sapiens) (P21964 whole entry, looked up): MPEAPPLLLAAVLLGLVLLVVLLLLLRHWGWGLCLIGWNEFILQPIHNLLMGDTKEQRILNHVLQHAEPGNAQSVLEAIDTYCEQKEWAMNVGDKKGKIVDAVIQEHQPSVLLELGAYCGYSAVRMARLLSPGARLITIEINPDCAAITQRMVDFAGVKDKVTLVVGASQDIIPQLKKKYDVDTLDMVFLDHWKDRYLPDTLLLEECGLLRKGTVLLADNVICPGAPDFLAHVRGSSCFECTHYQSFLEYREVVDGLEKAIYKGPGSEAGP
# Chain of Nicotinamide N-methyltransferase (Homo sapiens) (P40261 whole entry, looked up): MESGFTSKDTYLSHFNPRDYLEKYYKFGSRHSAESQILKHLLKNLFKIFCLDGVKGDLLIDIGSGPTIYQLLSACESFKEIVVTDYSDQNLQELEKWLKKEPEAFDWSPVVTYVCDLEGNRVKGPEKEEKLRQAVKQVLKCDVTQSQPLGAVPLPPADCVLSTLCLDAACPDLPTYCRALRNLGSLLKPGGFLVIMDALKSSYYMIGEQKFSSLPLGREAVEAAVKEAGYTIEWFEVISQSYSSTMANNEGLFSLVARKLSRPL
structure (smiles),measurement,setting,value
COC(=O)C1C2CC3c4[nH]c5cc(OC)ccc5c4CCN3CC2CC(OC(=O)c2cc(OC)c(OC)c(OC)c2)C1OC (stereo not drawn),Potency,[1],inactive
C[C@H]1COc2c(N3CCN(C)CC3)c(F)cc3c(=O)c(C(=O)O)cn1c23,Potency,[2],inactive
same,Potency,[1],inactive
CCC(C)CCCCC(=O)N[C@@H](CCN)C(=O)NC(C(=O)N[C@H](CCN)C(=O)N[C@@H]1CCNC(=O)C([C@@H](C)O)NC(=O)[C@@H](CCN)NC(=O)[C@@H](CCN)NC(=O)[C@@H](CC(C)C)NC(=O)[C@H](Cc2ccccc2)NC(=O)[C@H](CCN)NC1=O)[C@@H](C)O (stereo partly drawn) ({Octanoyl(6-Me)}-[Dab][ξThr(3R)][dDab][dDab][Dab]F[dL][dDab][dDab][ξThr(3R)]; lactam 4-C),Potency,[3],inactive
same,Potency,[2],inactive
same,Potency,[4],inactive
CCC[C@H]1C[C@H](C(=O)N[C@@H]([C@@H]2O[C@@H](SC)[C@@H](O)[C@@H](O)[C@@H]2O)[C@H](C)Cl)N(C)C1,Potency,[3],inactive
same,Potency,[2],inactive
same,Potency,[5],inactive
same,Potency,[6],inactive
same,outcome,[7],inactive
Cn1cc(C2=C(c3c4n(c5ccccc35)CCC(CN)C4)C(=O)NC2=O)c2ccccc21 (stereo not drawn),outcome,[1],inactive [at 9.52 µM]
same,"activity change, negative = inhibition",[4],-6.23% [at 9.73 µM] (inactive)
COc1ccc(Nc2nccc(NCCO)n2)cc1,Potency,[1],inactive
same,Potency,[4],inactive
COc1cc(C(=O)NC2CCN(C)CC2)ccc1Nc1ncc2c(n1)N(C1CCCC1)CCC(=O)N2C(C)C,Potency,[3],13.2 µM (active)
same,Potency,[2],10.5 µM (active)
same,Potency,[4],inactive
CCN(C(=O)c1c(O)c2c(Cl)cccc2n(C)c1=O)c1ccccc1,Potency,[2],inactive
same,Potency,[1],inactive
CC(Cc1ccc(O)c(O)c1)(NN)C(=O)O (stereo not drawn),Potency,[2],29.5 µM (active)
same,Potency,[1],inactive
same,Potency,[4],inactive
CC(C)c1cc(C(C)C)c(CC(=O)NS(=O)(=O)Oc2c(C(C)C)cccc2C(C)C)c(C(C)C)c1,Potency,[5],inactive
same,Potency,[6],inactive
same,outcome,[7],inactive
c1cc(CN2CCCNCCNCCCNCC2)ccc1CN1CCCNCCNCCCNCC1,Potency,[2],inactive
same,Potency,[1],inactive
same,Potency,[4],inactive
Nc1nc2c(c(=O)[nH]1)N(C=O)[C@H](CNc1ccc(C(=O)N[C@@H](CCC(=O)O)C(=O)O)cc1)CN2,Potency,[3],inactive
same,Potency,[1],inactive
same,Potency,[4],inactive
C[N+]1(C)[C@@H]2C[C@@H](OC(=O)C(O)(c3cccs3)c3cccs3)C[C@H]1[C@@H]1O[C@@H]12,Potency,[1],inactive
same,Potency,[4],inactive
same,Potency,[5],inactive
same,Potency,[6],inactive
same,outcome,[7],inactive
O=C1c2c(O)cccc2[C@@H]([C@@H]2O[C@H](CO)[C@@H](O)[C@H](O)[C@H]2O)c2cc(CO)cc(O)c21,outcome,[8],inactive
same,outcome,[9],inactive
same,outcome,[10],inactive
same,outcome,[11],inactive
same,outcome,[12],inactive
Cn1cc(-c2cnn3c(N)c(Br)c([C@H]4CCCNC4)nc23)cn1,activity,[13],-1.78%
same,"activity change, negative = inhibition",[14],2.57%
same,activity,[15],-6.14%
same,activity,[16],-78.4%
same,Potency,[1],inactive
COc1cc2ncnc(Nc3cccc(Br)c3)c2cc1OC,Potency,[1],inactive
same,Potency,[4],inactive
C[C@H](O)[C@@H]1C(=O)N2C(C(=O)O)=C(S[C@@H]3CN[C@H](CNS(N)(=O)=O)C3)[C@@H](C)[C@@H]12,Potency,[3],inactive
same,Potency,[2],inactive
same,Potency,[4],inactive
same,Potency,[5],inactive
same,outcome,[7],inactive
COc1ccc(C(C)=O)c(O)c1,outcome,[8],inactive
same,outcome,[9],inactive
same,outcome,[10],inactive
same,outcome,[11],inactive
same,outcome,[12],inactive
NC(=O)N1CCC(CC(=O)N2CCC([C@H]3c4ncc(Br)cc4CCc4cc(Cl)cc(Br)c43)CC2)CC1,Potency,[3],14.8 µM (active)
same,Potency,[1],inactive
same,Potency,[4],inactive
Nc1ccn(C[C@@H](CO)OCP(=O)(O)O)c(=O)n1,"activity, negative = inhibition",[1],-28.5% [at 0.4 µM] (inactive) and -6.08% [at 9.52 µM] (inactive)
COC1=C(OC)C(=O)C(CC=C(C)CCC=C(C)CCC=C(C)CCC=C(C)CCC=C(C)CCC=C(C)CCC=C(C)CCC=C(C)CCC=C(C)CCC=C(C)C)=C(C)C1=O,"activity, negative = inhibition",[1],1.94% [at 4.49 µM] (inactive)
same,outcome,[4],inactive [at 4.52 µM]
C[C@H](NCc1ccc(OCc2cccc(F)c2)cc1)C(N)=O,Potency,[1],inactive
same,Potency,[4],inactive
Nc1cccc2c1C(=O)N(C1CCC(=O)NC1=O)C2=O (stereo not drawn),Potency,[1],inactive
same,Potency,[4],inactive
O=c1c(O)c(-c2ccc(O)c(O)c2)oc2cc(O)ccc12,Potency,[1],inactive
CCOC(=O)C=C[C@H](C[C@@H]1CCNC1=O)NC(=O)[C@@H](CC(=O)[C@@H](NC(=O)c1cc(C)on1)C(C)C)Cc1ccc(F)cc1,Potency,[3],inactive
same,Potency,[1],inactive
same,Potency,[4],inactive
CCOC(=O)C1=C(C)NC(=S)NC1c1cccc(O)c1 (stereo not drawn),Potency,[3],inactive
same,Potency,[1],inactive
same,Potency,[4],inactive
CN(CC(=O)N(Cc1ccc(C2CCCCC2)cc1)c1ccc(C(=O)O)c(O)c1)S(=O)(=O)c1c(F)c(F)c(F)c(F)c1F,Potency,[1],inactive
same,Potency,[4],11.4 µM (active)
